These results are taken from PubChem BioAssay (EPA / NIEHS).

What all share (settings): mRNA level, 48 h; actives raise or lower the signal
Read-out in assay [1]: Early growth response protein 1 (EGR1) transcription factor, EGR1 (gene 1958)
The experiment in a line: LTEA_HepaRG_EGR1: Life Technologies and Expression Analysis (LTEA) Assay for Early growth response protein 1 (EGR1) transcription factor using HepaRG (AID 2283490). An outline of the steps:
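Read-out is EGR1 mRNA level by qRT-PCR, normalized to three housekeeping genes and analysed for gain or loss of signal against 0.5% DMSO. Source cells: human HepaRG, treated 48 h at up to 100 uM in half-log dilutions.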

Read-out in assay [2]: Ezrin (EZR), EZR (gene 7430)
The experiment in a line: LTEA_HepaRG_EZR: Life Technologies and Expression Analysis (LTEA) Assay for Ezrin (EZR) using HepaRG (AID 2283491). An outline of the steps:
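HepaRG, 48 h chemical exposure, 8-pt half-log series from 100 uM, 0.5% DMSO vehicle, duplicates. Read-out: EZR mRNA by TaqMan qRT-PCR (Fluidigm array), housekeeping-normalized; bidirectional curve fit vs DMSO baseline.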

Read-out in assay [3]: Cytochrome P450 3A7 (Homo sapiens) (UniProt P24462)
The experiment in a line: LTEA_HepaRG_CYP3A7: Life Technologies and Expression Analysis (LTEA) Assay for CYP3A7 using HepaRG (AID 2283492). The gist of the method:
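Differentiated HepaRG cells in serum-free induction medium exposed 48 h in duplicate to 8-point half-log series from 100 uM top in 0.5% DMSO. CYP3A7 mRNA by qRT-PCR, normalized to ACTB/GAPDH/POLR2A, bidirectional fit versus DMSO.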

Read-out in assay [4]: CYP3A5 (gene 1577)
The experiment in a line: LTEA_HepaRG_CYP3A5: Life Technologies and Expression Analysis (LTEA) Assay for CYP3A5 using HepaRG (AID 2283493). An outline of the steps: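 HepaRG plated 48 h, switched to serum-free induction medium, chemicals added 48 h (max 100 uM, half-log, 0.5% DMSO). RNA isolated; CYP3A5 by TaqMan qRT-PCR. Gain/loss vs DMSO.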

Read-out in assay [5]: Fatty Acid-Binding Protein 1 (FABP1), FABP1 (gene 2168)
The experiment in a line: LTEA_HepaRG_FABP1: Life Technologies and Expression Analysis (LTEA) Assay for Fatty Acid-Binding Protein 1 (FABP1) using HepaRG (AID 2283494). An outline of the steps: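 HepaRG, 48 h post-plating switched to serum-free induction medium, then dosed 48 h (duplicate, 8 pts, ≤100 uM, 0.5% DMSO). RNA → Fluidigm TaqMan qRT-PCR, FABP1 normed to ACTB/GAPDH/POLR2A. Bidirectional curve fit vs DMSO.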

Read-out in assay [6]: Cytochrome P450 4A22 (Homo sapiens) (UniProt Q5TCH4)
The experiment in a line: LTEA_HepaRG_CYP4A22: Life Technologies and Expression Analysis (LTEA) Assay for Cytochrome P450 4A22 (CYP4A22) using HepaRG (AID 2283495). The gist of the method: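 Differentiated HepaRG cells in serum-free induction medium exposed 48 h in duplicate to eight half-log concentrations up to 100 uM in 0.5% DMSO. CYP4A22 mRNA quantified by TaqMan qRT-PCR, normalized to ACTB, GAPDH and POLR2A; bidirectional fit versus DMSO.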

Read-out in assay [7]: Cytochrome P450 7A1 (Homo sapiens) (UniProt P22680)
The experiment in a line: LTEA_HepaRG_CYP7A1: Life Technologies and Expression Analysis (LTEA) Assay for Cytochrome P450 7A1 (CYP7A1) using HepaRG (AID 2283496). The gist of the method: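 HepaRG cells plated 48 h, then switched to serum-free induction medium and exposed in duplicate for 48 h to 8-point half-log series from 100 uM in 0.5% DMSO. CYP7A1 mRNA by qRT-PCR (TaqMan), normalized to ACTB/GAPDH/POLR2A; bidirectional fit versus DMSO.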

Read-out in assay [8]: Glutathione S-Transferase (GSTA2), GSTA2 (gene 2939)
The experiment in a line: LTEA_HepaRG_GSTA2: Life Technologies and Expression Analysis (LTEA) Assay for Glutathione S-Transferase (GSTA2) using HepaRG (AID 2283497). An outline of the steps: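 HepaRG, 48 h dosing, 8-pt half-log CRC from 100 uM, 0.5% DMSO vehicle, n=2; RNA → Fluidigm TaqMan qRT-PCR; GSTA2 vs ACTB/GAPDH/POLR2A; gain/loss fit vs DMSO.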

Read-out in assay [9]: Glutamate-cysteine ligase catalytic (GCLC), GCLC (gene 2729)
The experiment in a line: LTEA_HepaRG_GCLC: Life Technologies and Expression Analysis (LTEA) Assay for Glutamate-cysteine ligase catalytic (GCLC) using HepaRG (AID 2283498). An outline of the steps:
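Read-out is GCLC transcript level by Fluidigm-based TaqMan qRT-PCR, normalized to three housekeeping genes and fitted in both directions relative to 0.5% DMSO. Human HepaRG cells received chemicals for 48 h, up to 100 uM.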

Read-out in assay [10]: growth arrest and DNA damage 45 (GADD45G), GADD45G (gene 10912)
The experiment in a line: LTEA_HepaRG_GADD45G: Life Technologies and Expression Analysis (LTEA) Assay for growth arrest and DNA damage 45 (GADD45G) using HepaRG (AID 2283499). An outline of the steps:
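Differentiated human HepaRG cells, 48 h post-plating, exposed 48 h in serum-free induction medium to 8 half-log concentrations (top 100 uM, 0.5% DMSO) in duplicate. GADD45G mRNA measured by Fluidigm TaqMan qRT-PCR, normalized to ACTB, GAPDH, POLR2A; bidirectional fit versus DMSO.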

Read-out in assay [11]: Glutamate-cysteine ligase regulatory (GCLM), GCLM (gene 2730)
The experiment in a line: LTEA_HepaRG_GCLM: Life Technologies and Expression Analysis (LTEA) Assay for Glutamate-cysteine ligase regulatory (GCLM) using HepaRG (AID 2283500). The gist of the method: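 Cells were plated, cultured 48 h, switched to serum-free induction medium, then dosed in duplicate for 48 h at eight half-log concentrations up to 100 uM. RNA was then profiled by qRT-PCR; gain or loss versus DMSO was fitted.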

Read-out in assay [12]: Glutathione S-transferase M3 (GSTM3), GSTM3 (gene 2947)
The experiment in a line: LTEA_HepaRG_GSTM3: Life Technologies and Expression Analysis (LTEA) Assay for Glutathione S-transferase M3 (GSTM3) using HepaRG (AID 2283501). The gist of the method: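 Differentiated human HepaRG cells were exposed in duplicate for 48 h in serum-free induction medium, 8 points from 100 uM top in half-log steps, 0.5% DMSO. GSTM3 mRNA was measured by TaqMan qRT-PCR, normalized to ACTB, GAPDH and POLR2A; bidirectional fit versus DMSO.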

Read-out in assay [13]: Heat shock 70 kDa protein 1 (HSPA1A), gene 3303
The experiment in a line: LTEA_HepaRG_HSPA1A: Life Technologies and Expression Analysis (LTEA) Assay for Heat shock 70 kDa protein 1 (HSPA1A) using HepaRG (AID 2283502). An outline of the steps:
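Readout is HSPA1A transcript level by microfluidic qRT-PCR, normalized to three housekeeping genes and analysed for gain or loss of signal relative to 0.5% DMSO. Human HepaRG cultures received test chemicals for 48 h at up to 100 uM.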

Read-out in assay [14]: Hypoxia-inducible factor 1-alpha (Homo sapiens) (UniProt Q16665)
The experiment in a line: LTEA_HepaRG_HIF1A: Life Technologies and Expression Analysis (LTEA) Assay for Hypoxia-inducible factor 1 (HIF1A) Trancription factor using HepaRG (AID 2283503). An outline of the steps: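 Differentiated HepaRG cells in serum-free induction medium exposed 48 h, in duplicate, to 8-point half-log series from 100 uM in 0.5% DMSO. HIF1A mRNA measured by TaqMan qRT-PCR, normalized to ACTB/GAPDH/POLR2A, fitted bidirectionally versus DMSO.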

Read-out in assay [15]: 3-Hydroxy-3-Methylglutaryl-CoA Synthase 2 (HMGCS2), HMGCS2 (gene 3158)
The experiment in a line: LTEA_HepaRG_HMGCS2: Life Technologies and Expression Analysis (LTEA) Assay for 3-Hydroxy-3-Methylglutaryl-CoA Synthase 2 (HMGCS2) using HepaRG (AID 2283504). An outline of the steps: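 Human HepaRG cells in serum-free induction medium were exposed in duplicate for 48 h to 8-point half-log series from 100 uM top in 0.5% DMSO. HMGCS2 mRNA measured by TaqMan qRT-PCR, normalised to ACTB, GAPDH, POLR2A; bidirectional fit versus DMSO.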

Read-out in assay [16]: HGF (gene 3082)
The experiment in a line: LTEA_HepaRG_HGF: Life Technologies and Expression Analysis (LTEA) Assay for Hepatocyte Growth Facto (HGF) using HepaRG (AID 2283505). An outline of the steps: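 Differentiated HepaRG cells in serum-free induction medium exposed 48 h in duplicate, 8 half-log concentrations from 100 uM in 0.5% DMSO. HGF mRNA by qRT-PCR, normalised to ACTB, GAPDH, POLR2A; bidirectional fitting.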

Read-out in assay [17]: Insulin Like Growth Factor 1 (IGF1), IGF1 (gene 3479)
The experiment in a line: LTEA_HepaRG_IGF1: Life Technologies and Expression Analysis (LTEA) Assay for Insulin Like Growth Factor 1 (IGF1) using HepaRG (AID 2283506). An outline of the steps:
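HepaRG, plated 48 h, then switched to serum-free induction media; test chemical 8-pt half-log from 100 uM (0.5% DMSO), duplicate, 48 h. Lysis in RLT, TaqMan qRT-PCR, norm. ACTB/GAPDH/POLR2A. Bidirectional fit vs DMSO.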

Read-out in assay [18]: Intercellular Adhesion Molecule 1 (ICAM1), ICAM1 (gene 3383)
The experiment in a line: LTEA_HepaRG_ICAM1: Life Technologies and Expression Analysis (LTEA) Assay for Intercellular Adhesion Molecule 1 (ICAM1) using HepaRG (AID 2283507). The gist of the method:
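Differentiated human HepaRG cells in serum-free induction medium exposed 48 h in duplicate to 8 half-log concentrations (top 100 uM, 0.5% DMSO). ICAM1 mRNA quantified by TaqMan qRT-PCR, normalized to ACTB, GAPDH and POLR2A; bidirectional fitting versus DMSO.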

Read-out in assay [19]: Insulin-like growth factor-binding protein 1 (IGFBP1), IGFBP1 (gene 3484)
The experiment in a line: LTEA_HepaRG_IGFBP1: Life Technologies and Expression Analysis (LTEA) Assay for Insulin-like growth factor-binding protein 1 (IGFBP1) using HepaRG (AID 2283508). An outline of the steps:
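HepaRG cells, plated 48 h then switched to serum-free induction medium, exposed in duplicate for 48 h to 8-point half-log series from 100 uM in 0.5% DMSO. mRNA measured by qRT-PCR, normalized to ACTB/GAPDH/POLR2A; bidirectional fit versus DMSO.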

Read-out in assay [20]: Interleukin 6 (IL6), IL6 (gene 3569)
The experiment in a line: LTEA_HepaRG_IL6: Life Technologies and Expression Analysis (LTEA) Assay for Interleukin 6 (IL6) using HepaRG (AID 2283509). The gist of the method:
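HepaRG, ~100,000 cells/well, 48 h pre-culture; serum-free induction medium; cmpd 8-pt half-log from 100 uM, 0.5% DMSO, duplicate, 48 h. Lysis in RLT, TaqMan qRT-PCR; gain or loss vs DMSO.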

The source made the active and inactive calls. Rule for the calls: active = hit-call score of the fitted dose curve at least 0.9, where 1 is the maximum; inactive = score below 0.9.

Cytochrome P450 3A7 (Homo sapiens), sequence (P24462 whole entry, looked up): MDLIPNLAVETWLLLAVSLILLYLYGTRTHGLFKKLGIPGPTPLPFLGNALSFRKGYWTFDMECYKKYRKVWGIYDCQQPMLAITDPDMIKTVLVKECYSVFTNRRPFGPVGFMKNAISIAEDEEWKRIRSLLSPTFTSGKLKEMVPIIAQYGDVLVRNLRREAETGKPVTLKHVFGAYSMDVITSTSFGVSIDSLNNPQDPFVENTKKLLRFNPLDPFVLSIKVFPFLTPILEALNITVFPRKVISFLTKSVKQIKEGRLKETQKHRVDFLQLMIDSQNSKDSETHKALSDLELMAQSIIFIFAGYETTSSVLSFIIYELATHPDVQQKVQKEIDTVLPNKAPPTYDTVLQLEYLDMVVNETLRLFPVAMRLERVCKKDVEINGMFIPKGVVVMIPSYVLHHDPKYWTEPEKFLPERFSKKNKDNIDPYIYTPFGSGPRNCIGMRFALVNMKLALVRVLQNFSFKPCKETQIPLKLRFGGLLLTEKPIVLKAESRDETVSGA
Hypoxia-inducible factor 1-alpha (Homo sapiens), sequence (Q16665 whole entry, looked up): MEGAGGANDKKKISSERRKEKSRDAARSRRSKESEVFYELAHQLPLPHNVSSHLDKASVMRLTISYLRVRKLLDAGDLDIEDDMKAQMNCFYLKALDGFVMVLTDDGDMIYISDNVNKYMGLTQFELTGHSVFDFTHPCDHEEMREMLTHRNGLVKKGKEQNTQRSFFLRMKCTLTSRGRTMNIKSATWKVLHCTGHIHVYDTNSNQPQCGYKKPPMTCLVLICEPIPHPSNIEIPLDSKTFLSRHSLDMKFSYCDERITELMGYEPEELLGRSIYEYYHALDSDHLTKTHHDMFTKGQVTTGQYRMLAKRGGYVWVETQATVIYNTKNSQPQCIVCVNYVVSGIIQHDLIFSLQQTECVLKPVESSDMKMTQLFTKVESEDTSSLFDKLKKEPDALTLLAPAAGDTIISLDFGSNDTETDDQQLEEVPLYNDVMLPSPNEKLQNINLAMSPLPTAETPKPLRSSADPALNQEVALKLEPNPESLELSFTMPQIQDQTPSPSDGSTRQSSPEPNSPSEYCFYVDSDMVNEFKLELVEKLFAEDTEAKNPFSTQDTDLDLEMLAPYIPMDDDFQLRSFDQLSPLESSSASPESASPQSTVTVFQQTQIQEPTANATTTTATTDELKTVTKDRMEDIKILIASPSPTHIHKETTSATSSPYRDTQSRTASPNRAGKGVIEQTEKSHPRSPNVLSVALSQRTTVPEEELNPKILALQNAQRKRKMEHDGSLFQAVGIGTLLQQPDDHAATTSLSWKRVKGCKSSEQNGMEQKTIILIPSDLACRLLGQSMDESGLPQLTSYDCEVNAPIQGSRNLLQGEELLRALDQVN

In the case of `Nc1cnn(-c2ccccc2)c(=O)c1Cl`, the outcome in assay [1], in [2], in [3], in assay [4], in assay [5] and in assay [6] was inactive. In addition, the call in assay [7], in assay [8], in assay [9], in assay [10], in [11] and in [12] was inactive. Also, the call in assay [13], in assay [14], in [15], in assay [16], in [17] and in assay [18] was inactive. Moreover, the compound was classed as inactive in assay [19] and in assay [20].
`CC(C)NC(=O)N1CC(=O)N(c2cc(Cl)cc(Cl)c2)C1=O`: the compound was classed as inactive in assay [1], in assay [2], in [3], in assay [4], in assay [9] and in assay [12]. For the same compound, the call in assay [14], in [16], in assay [18], in assay [19] and in assay [20] was inactive. Further, the AC50 in assay [5] is 13.2 µM (active); in assay [6], 8.83 µM (active); in assay [7], 13.1 µM (active); in assay [8], 25 µM (active); in assay [10] it was 50 µM (active); in [11], 27.8 µM (active). The AC50 in assay [15] was 13.2 µM (active); in assay [17] it was 3.79 µM (active).
`COP(=S)(OC)Oc1ccc([N+](=O)[O-])c(C)c1`: the outcome in assay [1], in assay [2], in assay [3], in assay [4], in assay [5] and in assay [6] was inactive. Also, the outcome in assay [7], in [8], in assay [9], in [10], in assay [11] and in [12] was inactive. Besides, the outcome in assay [13], in assay [14], in assay [15], in assay [16], in [17] and in assay [18] was inactive. In addition, the outcome in assay [19] and in assay [20] was inactive.

What is called AC50 is the concentration giving half of the maximal activity seen.
